Measurements from PubChem BioAssay.
A number with no mark means an inactive call. Active and inactive are the calls of the source.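 How the source made its calls, unless noted: active means compounds that lower survival of HCT116 colon cancer cells in the luminescence readout, no numeric limit stated; inactive means the rest.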

Experiment: HCT116 colon cancer cell growth inhibition, primary screen, CellTiter-Glo luminescence, NPC library (AID 1117342)
Conditions: at 20 µM (top of the series)

| SMILES | inhibition of viability |
| --- | --- |
| Cc1cc(=O)c2c(O)c3c(O)cc(=O)c4c3c3c(cc(O)c1c23)C(C)(C)C=4O | 124% (active) |
| CC(C)OC(=O)OCOP(=O)(CO[C@H](C)Cn1cnc2c(N)ncnc21)OCOC(=O)OC(C)C | 32.1% |
| O=C(O)c1ccc(-n2nc(-c3ccccc3O)nc2-c2ccccc2O)cc1 | 112% (active) |
| COc1ccc(-c2ccc3cc(C(=O)O)ccc3c2)cc1C12CC3CC(CC(C3)C1)C2 | 123% (active) |
| COCCCN1CCC(NC(=O)c2cc(Cl)c(N)c3c2OCC3)CC1 | 3.4% |
| CCOC(=O)c1c(C)n(C)c2ccc(O)cc12 | 0% |
| NCCCC(N)(C(=O)O)C(F)F (stereo not given) | 12.2% |
| CN1CCCN=C1/C=C/c1cccs1 | 13.5% |
| CC(=O)N[C@H]1[C@H]([C@H](O)[C@H](O)CO)OC(C(=O)O)=C[C@@H]1N=C(N)N | -2.4% |
| O=[N+]([O-])c1cncn1CCN1CCOCC1 | -5% |
| C=CC(=O)Nc1cc2c(Nc3ccc(F)c(Cl)c3)ncnc2cc1OCCCN1CCOCC1 | 112% (active) |
| Cc1ccc(C(=O)c2cc(O)c(O)c([N+](=O)[O-])c2)cc1 | 55.5% (active) |
| Cc1nnc(C(=O)NC(C)(C)c2nc(C(=O)NCc3ccc(F)cc3)c(O)c(=O)n2C)o1 | 1% |
| Cc1ccccc1C(=O)Nc1ccc(C(=O)N2CCCC(O)c3cc(Cl)ccc32)c(C)c1 (stereo not given) | 38.9% |
| COc1ccc2cccc(CCNC(C)=O)c2c1 | 3.7% |
| Cc1cc2c(cc1CC(=O)c1sccc1S(=O)(=O)Nc1onc(C)c1Cl)OCO2 | 20.9% |
| C[C@]12CCC(=O)C=C1[C@@H]1C[C@@H]1[C@H]1[C@@H]3[C@@H]4C[C@@H]4[C@@]4(CCC(=O)O4)[C@@]3(C)CC[C@@H]12 | 27.4% |
| CCC1=C[C@@H]2CN(C1)Cc1c([nH]c3ccccc13)[C@@](C(=O)OC)(c1cc3c(cc1OC)N(C)[C@H]1[C@@](O)(C(=O)OC)[C@H](OC(C)=O)[C@]4(CC)C=CCN5CC[C@]31[C@@H]54)C2 | 94.3% (active) |
| CC1(C)CCC(C)(C)c2cc(NC(=O)c3ccc(C(=O)O)cc3)ccc21 | 69.7% (active) |
| Cc1ccc(Nc2nccc(N(C)c3ccc4c(C)n(C)nc4c3)n2)cc1S(N)(=O)=O | 48.8% |

| SMILES | inhibition of viability |
| --- | --- |
| Clc1ccc(C(Cn2ccnc2)OCc2ccc(Sc3ccccc3)cc2)c(Cl)c1 (stereo not given) | 112% (active) |
| CNC(=O)c1ccccc1Sc1ccc2c(/C=C/c3ccccn3)n[nH]c2c1 | 45.5% |
| CCOC(=O)c1ccc(C#Cc2ccc3c(c2)C(C)(C)CCS3)nc1 | 98.6% (active) |
| CC(=O)OCC(=O)[C@@]12N=C(C)O[C@@H]1C[C@H]1[C@@H]3CCC4=CC(=O)C=C[C@]4(C)[C@H]3[C@@H](O)C[C@@]12C | -21.6% |
| O=P(O)(O)C(O)(Cn1ccnc1)P(=O)(O)O | 16.4% |
| O=c1cc(O)c(Cl)c[nH]1 | 27.8% |
| Clc1ccc(C(Cn2ccnc2)OCc2c(Cl)cccc2Cl)c(Cl)c1 (stereo not given) | 113% (active) |
| CC(C)(C)C(=O)Oc1ccc(S(=O)(=O)Nc2ccccc2C(=O)NCC(=O)O)cc1 | 24.1% |
| N[C@@H](Cc1c[nH]c2ccc(O)cc12)C(=O)O | 2.5% |
| O=C(Nc1ccc(S(=O)(=O)N2CCOCC2)cc1)c1cc(Cl)ccc1NS(=O)(=O)c1ccc(Cl)s1 | 124% (active) |
| CCCCN(CCCC)CC(O)c1cc(Cl)cc2c1-c1ccc(Cl)cc1/C2=C/c1ccc(Cl)cc1 (stereo not given) | 31% |
| N#Cc1c(N(CC(=O)O)CC(=O)O)sc(C(=O)O)c1CC(=O)O | -4% |
| N=C(N)c1ccc2cc(OC(=O)c3ccc(N=C(N)N)cc3)ccc2c1 | 30.6% |
| COC(c1ccccc1)(c1ccccc1)[C@H](Oc1nc(C)cc(C)n1)C(=O)O | 6.7% |
| NC(=O)c1ncn([C@@H]2O[C@H](CO)[C@@H](O)[C@H]2O)c1N | -20.6% |
| c1cnc2cc3c(cc2n1)C1CNCC3C1 | -2.57% |
| CC(C(=O)O)c1ccc2c(c1)CC(=O)c1ccccc1S2 (stereo not given) | -2.7% |
| CN(C)C(=O)COC(=O)Cc1ccc(OC(=O)c2ccc(N=C(N)N)cc2)cc1 | 13.5% |
| CCCCc1oc2ccc(NS(C)(=O)=O)cc2c1C(=O)c1ccc(OCCCN(CCCC)CCCC)cc1 | 99.3% (active) |
| CC(C)C[C@H](NC(=O)[C@H](CCc1ccccc1)NC(=O)CN1CCOCC1)C(=O)N[C@@H](Cc1ccccc1)C(=O)N[C@@H](CC(C)C)C(=O)[C@@]1(C)CO1 | 124% (active) |

Experiment: reduced SW480 viability measured with CellTiter-Glo, NPC library, primary (AID 1117343;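 active means compounds that lower viability of the colon cancer cells in the luminescence readout, with no numeric limit stated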)
Conditions: CellTiter-Glo luminescence; at 20 µM (top of the series) unless noted

| SMILES | viability decrease (inhibition) |
| --- | --- |
| Cc1cc(=O)c2c(O)c3c(O)cc(=O)c4c3c3c(cc(O)c1c23)C(C)(C)C=4O | 158% (active) |
| CC(C)OC(=O)OCOP(=O)(CO[C@H](C)Cn1cnc2c(N)ncnc21)OCOC(=O)OC(C)C | 22.7% |
| O=C(O)c1ccc(-n2nc(-c3ccccc3O)nc2-c2ccccc2O)cc1 | 130% (active) |
| COc1ccc(-c2ccc3cc(C(=O)O)ccc3c2)cc1C12CC3CC(CC(C3)C1)C2 | 159% (active) |
| COCCCN1CCC(NC(=O)c2cc(Cl)c(N)c3c2OCC3)CC1 | -13.9% |
| CCOC(=O)c1c(C)n(C)c2ccc(O)cc12 | 7% |
| NCCCC(N)(C(=O)O)C(F)F (stereo not given) | 65.3% (active) |
| CN1CCCN=C1/C=C/c1cccs1 | 4.9% |
| CC(=O)N[C@H]1[C@H]([C@H](O)[C@H](O)CO)OC(C(=O)O)=C[C@@H]1N=C(N)N | 19.9% |
| O=[N+]([O-])c1cncn1CCN1CCOCC1 | -2.7% |
| C=CC(=O)Nc1cc2c(Nc3ccc(F)c(Cl)c3)ncnc2cc1OCCCN1CCOCC1 | 130% (active) |
| Cc1ccc(C(=O)c2cc(O)c(O)c([N+](=O)[O-])c2)cc1 | 84.4% (active) |
| Cc1nnc(C(=O)NC(C)(C)c2nc(C(=O)NCc3ccc(F)cc3)c(O)c(=O)n2C)o1 | 31.6% |
| Cc1ccccc1C(=O)Nc1ccc(C(=O)N2CCCC(O)c3cc(Cl)ccc32)c(C)c1 (stereo not given) | 15.2% |
| COc1ccc2cccc(CCNC(C)=O)c2c1 | -8.5% |
| Cc1cc2c(cc1CC(=O)c1sccc1S(=O)(=O)Nc1onc(C)c1Cl)OCO2 | 6.8% |
| C[C@]12CCC(=O)C=C1[C@@H]1C[C@@H]1[C@H]1[C@@H]3[C@@H]4C[C@@H]4[C@@]4(CCC(=O)O4)[C@@]3(C)CC[C@@H]12 | -2.6% |
| CCC1=C[C@@H]2CN(C1)Cc1c([nH]c3ccccc13)[C@@](C(=O)OC)(c1cc3c(cc1OC)N(C)[C@H]1[C@@](O)(C(=O)OC)[C@H](OC(C)=O)[C@]4(CC)C=CCN5CC[C@]31[C@@H]54)C2 | 91.4% (active) |
| CC1(C)CCC(C)(C)c2cc(NC(=O)c3ccc(C(=O)O)cc3)ccc21 | 47.9% |
| Cc1ccc(Nc2nccc(N(C)c3ccc4c(C)n(C)nc4c3)n2)cc1S(N)(=O)=O | 69.3% (active) |

| SMILES | viability decrease (inhibition) |
| --- | --- |
| Clc1ccc(C(Cn2ccnc2)OCc2ccc(Sc3ccccc3)cc2)c(Cl)c1 (stereo not given) | 132% (active) |
| CNC(=O)c1ccccc1Sc1ccc2c(/C=C/c3ccccn3)n[nH]c2c1 | 59.2% (active) |
| CCOC(=O)c1ccc(C#Cc2ccc3c(c2)C(C)(C)CCS3)nc1 | 126% (active) |
| CC(=O)OCC(=O)[C@@]12N=C(C)O[C@@H]1C[C@H]1[C@@H]3CCC4=CC(=O)C=C[C@]4(C)[C@H]3[C@@H](O)C[C@@]12C | 14.8% |
| O=P(O)(O)C(O)(Cn1ccnc1)P(=O)(O)O | 32.9% |
| O=c1cc(O)c(Cl)c[nH]1 | 54.6% (active) |
| Clc1ccc(C(Cn2ccnc2)OCc2c(Cl)cccc2Cl)c(Cl)c1 (stereo not given) | 132% (active) |
| CC(C)(C)C(=O)Oc1ccc(S(=O)(=O)Nc2ccccc2C(=O)NCC(=O)O)cc1 | 70% (active) |
| N[C@@H](Cc1c[nH]c2ccc(O)cc12)C(=O)O | -17.1% |
| O=C(Nc1ccc(S(=O)(=O)N2CCOCC2)cc1)c1cc(Cl)ccc1NS(=O)(=O)c1ccc(Cl)s1 | 158% (active) |
| CCCCN(CCCC)CC(O)c1cc(Cl)cc2c1-c1ccc(Cl)cc1/C2=C/c1ccc(Cl)cc1 (stereo not given) | 10.6% |
| N#Cc1c(N(CC(=O)O)CC(=O)O)sc(C(=O)O)c1CC(=O)O | -7.1% |
| N=C(N)c1ccc2cc(OC(=O)c3ccc(N=C(N)N)cc3)ccc2c1 | 36.9% |
| COC(c1ccccc1)(c1ccccc1)[C@H](Oc1nc(C)cc(C)n1)C(=O)O | 9.7% |
| NC(=O)c1ncn([C@@H]2O[C@H](CO)[C@@H](O)[C@H]2O)c1N | -88.2% |
| c1cnc2cc3c(cc2n1)C1CNCC3C1 | 9.4% |
| CC(C(=O)O)c1ccc2c(c1)CC(=O)c1ccccc1S2 (stereo not given) | 21.1% |
| CN(C)C(=O)COC(=O)Cc1ccc(OC(=O)c2ccc(N=C(N)N)cc2)cc1 | -4.4% |
| CCCCc1oc2ccc(NS(C)(=O)=O)cc2c1C(=O)c1ccc(OCCCN(CCCC)CCCC)cc1 | 102% (active) |
| CC(C)C[C@H](NC(=O)[C@H](CCc1ccccc1)NC(=O)CN1CCOCC1)C(=O)N[C@@H](Cc1ccccc1)C(=O)N[C@@H](CC(C)C)C(=O)[C@@]1(C)CO1 | 150% (active) |
